# Measurements: paper PMC7862700, “An all-to-all approach to the identification of sequence-specific readers for epigenetic DNA modifications on cytosine”
# Legend:
# Assay in all cases: DAPPL (digital affinity profiling via proximity ligation, sequencing); 10 mM Tris-HCl pH 7.5, 50 mM NaCl, 1 mM DTT, 4% glycerol, room temperature, 30 min; GST-TFs on glutathione beads, 16-mer random dsDNA library, 0.1% formaldehyde crosslink after washing; high values mean tight binding
# [1] = target: T1, FLI1 (Homo sapiens, UniProt Q01543 1-452); details: protein: recombinant; tags: N-terminal GST; dsDNA, one strand shown
# T1 sequence: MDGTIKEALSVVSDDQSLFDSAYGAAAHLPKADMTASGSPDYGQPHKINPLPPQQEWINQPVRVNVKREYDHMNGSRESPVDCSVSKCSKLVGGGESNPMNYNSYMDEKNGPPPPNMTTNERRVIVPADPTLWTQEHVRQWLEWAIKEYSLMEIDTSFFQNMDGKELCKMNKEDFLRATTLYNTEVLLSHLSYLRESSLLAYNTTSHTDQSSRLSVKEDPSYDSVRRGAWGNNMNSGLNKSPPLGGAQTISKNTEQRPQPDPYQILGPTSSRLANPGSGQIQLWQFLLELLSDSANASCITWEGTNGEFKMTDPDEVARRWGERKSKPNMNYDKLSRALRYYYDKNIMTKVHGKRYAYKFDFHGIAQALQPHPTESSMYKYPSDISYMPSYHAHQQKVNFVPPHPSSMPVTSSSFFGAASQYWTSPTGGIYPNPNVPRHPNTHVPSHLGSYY
# Summary of the method: (§1)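 Pools were built from human transcription factors expressed in yeast as GST fusions, captured on glutathione beads and DNA-barcoded, along with a tag-only sample. Incubation with 200 nmole of a 16-mer random double-stranded DNA library lasted 30 min at room temperature in Tris/NaCl/DTT/glycerol buffer, and was followed by washing, 0.1% formaldehyde crosslinking, proximity ligation, PCR amplification and Illumina NextSeq500 sequencing. Binding signal is the quotient of each hexamer's read frequency for a factor and its frequency for the tag-only sample.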
# [2] = target: T2, ELK1 (Homo sapiens, UniProt P19419 1-428); details: protein: recombinant; tags: N-terminal GST; dsDNA, one strand shown
# T2 sequence: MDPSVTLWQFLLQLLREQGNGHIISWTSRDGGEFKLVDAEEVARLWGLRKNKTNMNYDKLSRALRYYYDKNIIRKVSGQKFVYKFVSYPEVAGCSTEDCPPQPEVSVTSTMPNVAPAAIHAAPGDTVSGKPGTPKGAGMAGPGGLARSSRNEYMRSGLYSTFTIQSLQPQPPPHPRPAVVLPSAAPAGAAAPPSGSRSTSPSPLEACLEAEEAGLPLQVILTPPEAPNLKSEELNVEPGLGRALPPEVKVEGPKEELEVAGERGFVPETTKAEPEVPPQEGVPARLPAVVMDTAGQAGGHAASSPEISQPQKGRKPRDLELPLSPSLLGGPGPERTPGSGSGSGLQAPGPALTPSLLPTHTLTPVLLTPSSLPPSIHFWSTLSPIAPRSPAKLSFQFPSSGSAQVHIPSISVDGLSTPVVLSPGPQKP
# Summary of the method: as §1
# [3] = target: T3, GABPA (Homo sapiens, UniProt Q06546 1-454); details: protein: recombinant; tags: N-terminal GST; dsDNA, one strand shown
# T3 sequence: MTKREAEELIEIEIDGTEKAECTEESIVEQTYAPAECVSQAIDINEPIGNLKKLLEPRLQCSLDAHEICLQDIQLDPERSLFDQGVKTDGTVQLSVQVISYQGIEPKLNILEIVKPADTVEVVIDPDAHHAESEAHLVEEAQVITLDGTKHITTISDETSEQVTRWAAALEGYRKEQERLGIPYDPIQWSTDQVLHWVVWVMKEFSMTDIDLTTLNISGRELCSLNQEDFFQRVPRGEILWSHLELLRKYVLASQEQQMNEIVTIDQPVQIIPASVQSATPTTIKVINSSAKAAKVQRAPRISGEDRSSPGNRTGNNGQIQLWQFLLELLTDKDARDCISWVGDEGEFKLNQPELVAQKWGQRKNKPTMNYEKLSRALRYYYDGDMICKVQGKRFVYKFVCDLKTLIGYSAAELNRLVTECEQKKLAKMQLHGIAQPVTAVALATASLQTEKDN
# Summary of the method: as §1
# [4] = target: T4, ERG (Homo sapiens, UniProt P11308 1-479); details: protein: recombinant; tags: N-terminal GST; dsDNA, one strand shown
# T4 sequence: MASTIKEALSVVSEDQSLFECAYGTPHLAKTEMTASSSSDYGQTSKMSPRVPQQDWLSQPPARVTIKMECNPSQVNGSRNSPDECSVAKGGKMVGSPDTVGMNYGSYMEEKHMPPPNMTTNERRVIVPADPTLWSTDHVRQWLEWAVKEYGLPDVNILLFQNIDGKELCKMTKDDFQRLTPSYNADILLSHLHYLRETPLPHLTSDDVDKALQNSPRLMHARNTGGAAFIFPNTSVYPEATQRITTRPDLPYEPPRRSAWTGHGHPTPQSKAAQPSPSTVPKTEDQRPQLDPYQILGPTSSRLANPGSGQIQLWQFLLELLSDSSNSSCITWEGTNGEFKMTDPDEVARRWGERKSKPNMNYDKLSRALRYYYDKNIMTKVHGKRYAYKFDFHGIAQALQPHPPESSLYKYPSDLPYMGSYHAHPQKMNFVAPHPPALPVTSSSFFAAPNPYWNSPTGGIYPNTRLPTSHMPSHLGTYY
# Summary of the method: as §1
# [5] = target: ELF1 (Homo sapiens, UniProt P32519 1-619); details: protein: recombinant; tags: N-terminal GST; dsDNA, one strand shown
# Sequence of ELF1 (P32519 whole entry): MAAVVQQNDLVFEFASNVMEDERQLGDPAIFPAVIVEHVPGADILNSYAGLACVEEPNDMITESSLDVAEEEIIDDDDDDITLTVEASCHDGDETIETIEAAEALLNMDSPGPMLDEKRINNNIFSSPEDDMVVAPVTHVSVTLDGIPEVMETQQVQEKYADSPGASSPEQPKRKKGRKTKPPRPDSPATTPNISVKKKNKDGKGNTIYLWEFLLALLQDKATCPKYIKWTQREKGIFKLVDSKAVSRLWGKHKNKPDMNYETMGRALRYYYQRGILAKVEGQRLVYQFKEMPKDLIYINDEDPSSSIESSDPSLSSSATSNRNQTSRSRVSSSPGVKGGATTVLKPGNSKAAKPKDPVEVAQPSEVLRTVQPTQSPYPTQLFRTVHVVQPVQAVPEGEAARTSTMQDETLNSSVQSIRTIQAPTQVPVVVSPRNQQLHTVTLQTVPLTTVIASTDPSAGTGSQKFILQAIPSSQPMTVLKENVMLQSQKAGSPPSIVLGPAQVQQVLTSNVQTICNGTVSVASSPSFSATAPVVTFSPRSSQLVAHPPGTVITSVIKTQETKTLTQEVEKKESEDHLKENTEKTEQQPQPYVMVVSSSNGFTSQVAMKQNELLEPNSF
# Summary of the method: as §1
# [6] = target: T5, EHF (Homo sapiens, UniProt Q9NZC4 1-300); details: protein: recombinant; tags: N-terminal GST; dsDNA, one strand shown
# T5 sequence: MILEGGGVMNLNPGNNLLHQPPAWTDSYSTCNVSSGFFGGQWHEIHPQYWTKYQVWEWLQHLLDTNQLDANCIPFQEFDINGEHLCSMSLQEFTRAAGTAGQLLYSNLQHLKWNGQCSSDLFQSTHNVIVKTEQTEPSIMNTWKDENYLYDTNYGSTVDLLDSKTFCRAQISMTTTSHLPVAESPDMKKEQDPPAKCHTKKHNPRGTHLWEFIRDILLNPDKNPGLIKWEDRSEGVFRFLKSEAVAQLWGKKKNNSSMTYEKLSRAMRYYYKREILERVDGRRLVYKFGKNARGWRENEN
# Summary of the method: as §1
# [7] = target: SPI1 (Homo sapiens, UniProt P17947 1-270); details: protein: recombinant; tags: N-terminal GST; dsDNA, one strand shown
# Summary of the method: as §1
# [8] = target: SPIB (Homo sapiens, UniProt Q01892 1-262); details: protein: recombinant; tags: N-terminal GST; dsDNA, one strand shown
# Sequence of SPIB (Q01892 whole entry): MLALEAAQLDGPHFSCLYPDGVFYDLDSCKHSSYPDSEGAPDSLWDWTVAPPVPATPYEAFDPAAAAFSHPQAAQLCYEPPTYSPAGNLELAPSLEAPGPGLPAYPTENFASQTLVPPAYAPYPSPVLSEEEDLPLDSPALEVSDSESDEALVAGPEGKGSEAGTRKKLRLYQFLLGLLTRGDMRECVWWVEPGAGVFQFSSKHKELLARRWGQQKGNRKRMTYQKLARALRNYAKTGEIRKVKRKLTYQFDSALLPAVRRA
# Summary of the method: as §1
# [9] = target: T6, ELK3 (Homo sapiens, UniProt P41970 1-407); details: protein: recombinant; tags: N-terminal GST; dsDNA, one strand shown
# T6 sequence: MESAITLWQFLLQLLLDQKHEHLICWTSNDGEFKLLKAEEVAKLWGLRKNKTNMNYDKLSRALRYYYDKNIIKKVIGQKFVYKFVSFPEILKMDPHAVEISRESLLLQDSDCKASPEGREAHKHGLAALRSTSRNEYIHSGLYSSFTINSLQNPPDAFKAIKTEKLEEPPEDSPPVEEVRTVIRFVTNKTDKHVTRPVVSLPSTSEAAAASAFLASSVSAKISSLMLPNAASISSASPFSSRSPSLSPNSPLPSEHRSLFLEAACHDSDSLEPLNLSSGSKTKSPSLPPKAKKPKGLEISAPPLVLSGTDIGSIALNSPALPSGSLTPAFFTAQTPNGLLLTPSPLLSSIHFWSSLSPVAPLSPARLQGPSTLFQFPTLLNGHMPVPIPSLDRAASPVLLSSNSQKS
# Summary of the method: as §1
# [10] = target: T7, FEV (Homo sapiens, UniProt Q99581 1-238); details: protein: recombinant; tags: N-terminal GST; dsDNA, one strand shown
# T7 sequence: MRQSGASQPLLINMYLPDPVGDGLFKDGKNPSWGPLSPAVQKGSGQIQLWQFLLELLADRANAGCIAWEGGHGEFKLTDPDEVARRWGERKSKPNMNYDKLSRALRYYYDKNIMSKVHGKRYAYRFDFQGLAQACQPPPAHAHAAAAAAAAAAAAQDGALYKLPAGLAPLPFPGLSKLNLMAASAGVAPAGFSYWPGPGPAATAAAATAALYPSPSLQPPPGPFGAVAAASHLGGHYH
# Summary of the method: as §1
# [11] = target: ETV5 (Homo sapiens, UniProt P41161 1-510); details: protein: recombinant; tags: N-terminal GST; dsDNA, one strand shown
# Sequence of ETV5 (P41161 whole entry): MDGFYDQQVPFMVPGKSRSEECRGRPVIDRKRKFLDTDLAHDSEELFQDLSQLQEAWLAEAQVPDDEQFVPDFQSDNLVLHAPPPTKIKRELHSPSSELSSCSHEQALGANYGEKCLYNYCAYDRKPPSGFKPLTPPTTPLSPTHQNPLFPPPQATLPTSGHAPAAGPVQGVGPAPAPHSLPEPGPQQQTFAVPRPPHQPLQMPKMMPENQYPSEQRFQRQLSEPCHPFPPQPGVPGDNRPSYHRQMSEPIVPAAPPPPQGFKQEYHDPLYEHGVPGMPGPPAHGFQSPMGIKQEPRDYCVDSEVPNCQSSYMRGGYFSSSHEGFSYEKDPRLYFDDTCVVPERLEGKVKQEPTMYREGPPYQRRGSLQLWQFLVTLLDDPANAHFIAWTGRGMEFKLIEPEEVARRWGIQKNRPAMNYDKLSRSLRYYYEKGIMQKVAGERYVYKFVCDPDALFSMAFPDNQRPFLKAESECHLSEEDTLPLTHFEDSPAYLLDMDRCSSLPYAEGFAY
# Summary of the method: as §1
# [12] = target: HSF1 (Homo sapiens, UniProt Q00613 1-529); details: protein: recombinant; tags: N-terminal GST; chain copies: 3; dsDNA, one strand shown
# Sequence of HSF1 (Q00613 whole entry): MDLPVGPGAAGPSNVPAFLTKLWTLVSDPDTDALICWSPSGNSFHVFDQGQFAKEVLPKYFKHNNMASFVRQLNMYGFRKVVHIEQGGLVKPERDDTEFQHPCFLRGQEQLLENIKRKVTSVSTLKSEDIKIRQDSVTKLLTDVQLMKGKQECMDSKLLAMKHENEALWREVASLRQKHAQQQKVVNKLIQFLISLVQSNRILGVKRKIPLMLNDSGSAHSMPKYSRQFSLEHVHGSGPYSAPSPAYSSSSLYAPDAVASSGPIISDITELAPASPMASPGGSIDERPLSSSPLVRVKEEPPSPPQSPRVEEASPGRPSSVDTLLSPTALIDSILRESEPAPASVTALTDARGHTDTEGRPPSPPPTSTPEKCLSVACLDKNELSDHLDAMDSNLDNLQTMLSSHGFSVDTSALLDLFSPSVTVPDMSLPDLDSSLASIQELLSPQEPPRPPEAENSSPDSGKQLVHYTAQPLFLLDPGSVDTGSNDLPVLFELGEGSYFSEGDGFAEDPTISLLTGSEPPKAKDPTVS
# Summary of the method: as §1
# [13] = target: T8, SPIC (Homo sapiens, UniProt Q8N5J4 1-248); details: protein: recombinant; tags: N-terminal GST; dsDNA, one strand shown
# T8 sequence: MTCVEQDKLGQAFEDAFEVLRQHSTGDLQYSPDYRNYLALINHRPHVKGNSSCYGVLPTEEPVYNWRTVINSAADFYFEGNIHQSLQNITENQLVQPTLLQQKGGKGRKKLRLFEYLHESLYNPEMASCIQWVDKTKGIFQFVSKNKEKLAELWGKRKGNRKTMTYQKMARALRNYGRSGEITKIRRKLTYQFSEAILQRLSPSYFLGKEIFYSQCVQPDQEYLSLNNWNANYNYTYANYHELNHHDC
# Summary of the method: as §1
# [14] = target: ELF4 (Homo sapiens, UniProt Q99607 1-663); details: protein: recombinant; tags: N-terminal GST; dsDNA, one strand shown
# Sequence of ELF4 (Q99607 whole entry): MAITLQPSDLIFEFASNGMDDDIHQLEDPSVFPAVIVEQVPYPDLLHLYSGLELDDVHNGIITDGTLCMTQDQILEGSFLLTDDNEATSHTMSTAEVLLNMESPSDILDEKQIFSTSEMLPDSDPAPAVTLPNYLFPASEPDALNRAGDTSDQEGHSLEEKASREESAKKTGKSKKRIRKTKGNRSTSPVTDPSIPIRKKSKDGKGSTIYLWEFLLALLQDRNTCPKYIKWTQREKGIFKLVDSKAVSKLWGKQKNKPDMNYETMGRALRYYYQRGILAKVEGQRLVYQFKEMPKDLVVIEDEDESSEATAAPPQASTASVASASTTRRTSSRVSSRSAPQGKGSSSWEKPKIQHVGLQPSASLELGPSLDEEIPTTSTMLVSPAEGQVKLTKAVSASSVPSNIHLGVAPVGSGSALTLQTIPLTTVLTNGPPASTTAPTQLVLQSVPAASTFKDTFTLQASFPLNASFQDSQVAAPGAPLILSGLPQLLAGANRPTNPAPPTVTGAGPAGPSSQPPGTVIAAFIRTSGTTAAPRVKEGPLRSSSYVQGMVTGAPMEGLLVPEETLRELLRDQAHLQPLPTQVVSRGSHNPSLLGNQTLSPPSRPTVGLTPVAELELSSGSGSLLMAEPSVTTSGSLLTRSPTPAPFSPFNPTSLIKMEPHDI
# Summary of the method: as §1
# [15] = target: T9, ELK4 (Homo sapiens, UniProt P28324-2 1-405); details: protein: recombinant; tags: N-terminal GST; dsDNA, one strand shown
# T9 sequence: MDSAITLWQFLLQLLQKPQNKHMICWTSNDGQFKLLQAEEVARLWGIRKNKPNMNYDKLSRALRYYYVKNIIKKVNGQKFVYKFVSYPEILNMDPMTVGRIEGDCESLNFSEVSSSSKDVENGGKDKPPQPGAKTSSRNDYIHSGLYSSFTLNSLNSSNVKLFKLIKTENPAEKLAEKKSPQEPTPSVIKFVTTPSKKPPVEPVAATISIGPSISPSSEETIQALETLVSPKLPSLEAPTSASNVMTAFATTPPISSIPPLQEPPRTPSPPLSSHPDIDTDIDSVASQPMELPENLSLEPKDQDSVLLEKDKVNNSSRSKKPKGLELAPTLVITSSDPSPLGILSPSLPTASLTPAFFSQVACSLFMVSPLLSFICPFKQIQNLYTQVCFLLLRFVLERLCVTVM
# Summary of the method: as §1
# [16] = target: T10, ETV2 (Homo sapiens, UniProt O00321 1-342); details: protein: recombinant; tags: N-terminal GST; dsDNA, one strand shown
# T10 sequence: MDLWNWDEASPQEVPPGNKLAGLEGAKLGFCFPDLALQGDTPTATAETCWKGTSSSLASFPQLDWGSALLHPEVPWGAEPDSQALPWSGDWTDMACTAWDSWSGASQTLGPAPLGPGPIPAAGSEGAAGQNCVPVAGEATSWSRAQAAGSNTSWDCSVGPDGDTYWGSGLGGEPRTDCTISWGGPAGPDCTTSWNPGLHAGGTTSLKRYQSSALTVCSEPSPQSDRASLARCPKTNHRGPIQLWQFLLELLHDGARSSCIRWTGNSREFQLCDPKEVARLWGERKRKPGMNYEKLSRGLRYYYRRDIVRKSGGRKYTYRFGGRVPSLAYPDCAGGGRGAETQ
# Summary of the method: as §1
# [17] = target: T11, ELF3 (Homo sapiens, UniProt P78545 1-371); details: protein: recombinant; tags: N-terminal GST; dsDNA, one strand shown
# T11 sequence: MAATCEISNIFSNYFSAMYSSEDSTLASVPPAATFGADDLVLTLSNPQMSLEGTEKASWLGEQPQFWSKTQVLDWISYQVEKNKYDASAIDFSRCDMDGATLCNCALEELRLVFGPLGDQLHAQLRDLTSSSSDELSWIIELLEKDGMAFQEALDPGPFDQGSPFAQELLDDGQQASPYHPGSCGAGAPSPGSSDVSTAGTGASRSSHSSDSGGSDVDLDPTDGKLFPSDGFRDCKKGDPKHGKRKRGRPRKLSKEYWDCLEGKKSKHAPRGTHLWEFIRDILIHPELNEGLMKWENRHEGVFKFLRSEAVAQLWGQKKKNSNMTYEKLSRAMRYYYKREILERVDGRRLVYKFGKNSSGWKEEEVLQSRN
# Summary of the method: as §1
# [18] = target: CRX (Homo sapiens, UniProt O43186 1-299); details: protein: recombinant; tags: N-terminal GST; dsDNA, one strand shown
# Sequence of CRX (O43186 whole entry): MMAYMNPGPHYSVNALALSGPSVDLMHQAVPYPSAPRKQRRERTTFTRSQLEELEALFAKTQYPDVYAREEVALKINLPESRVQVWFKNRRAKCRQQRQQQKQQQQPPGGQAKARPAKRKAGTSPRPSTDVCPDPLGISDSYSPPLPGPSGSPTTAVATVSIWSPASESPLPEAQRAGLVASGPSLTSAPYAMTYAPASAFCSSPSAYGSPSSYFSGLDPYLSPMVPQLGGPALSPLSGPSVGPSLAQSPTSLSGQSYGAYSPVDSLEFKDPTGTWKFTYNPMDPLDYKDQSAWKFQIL
# Summary of the method: as §1
# [19] = target: ETV1 (Homo sapiens, UniProt P50549 1-477); details: protein: recombinant; tags: N-terminal GST; dsDNA, one strand shown
# Sequence of ETV1 (P50549 whole entry): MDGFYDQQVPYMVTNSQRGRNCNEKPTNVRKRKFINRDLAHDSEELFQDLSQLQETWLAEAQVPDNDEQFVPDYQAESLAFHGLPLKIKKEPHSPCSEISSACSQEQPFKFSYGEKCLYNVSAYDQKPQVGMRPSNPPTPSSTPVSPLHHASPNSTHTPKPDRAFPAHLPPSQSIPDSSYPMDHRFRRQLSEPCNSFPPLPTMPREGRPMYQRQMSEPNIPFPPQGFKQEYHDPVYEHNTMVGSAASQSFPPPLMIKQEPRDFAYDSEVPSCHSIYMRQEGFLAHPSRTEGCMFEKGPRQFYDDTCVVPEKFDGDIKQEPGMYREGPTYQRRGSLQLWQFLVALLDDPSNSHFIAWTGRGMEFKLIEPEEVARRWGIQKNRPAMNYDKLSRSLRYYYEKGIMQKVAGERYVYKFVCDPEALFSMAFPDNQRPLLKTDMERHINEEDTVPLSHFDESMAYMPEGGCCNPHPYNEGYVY
# Summary of the method: as §1
sequence,measurement,setting,value
TTTGCA,binding signal,[1],"1.27 fold enrichment (6-mer frequency, TF over GST control)"
same,binding signal,[2],"1.33 fold enrichment (6-mer frequency, TF over GST control)"
same,binding signal,[3],"1.34 fold enrichment (6-mer frequency, TF over GST control)"
same,binding signal,[4],"1.29 fold enrichment (6-mer frequency, TF over GST control)"
same,binding signal,[5],"1.32 fold enrichment (6-mer frequency, TF over GST control)"
same,binding signal,[6],"1.19 fold enrichment (6-mer frequency, TF over GST control)"
same,binding signal,[7],"1.22 fold enrichment (6-mer frequency, TF over GST control)"
same,binding signal,[8],"1.29 fold enrichment (6-mer frequency, TF over GST control)"
same,binding signal,[9],"1.32 fold enrichment (6-mer frequency, TF over GST control)"
same,binding signal,[10],"1.18 fold enrichment (6-mer frequency, TF over GST control)"
same,binding signal,[11],"1.22 fold enrichment (6-mer frequency, TF over GST control)"
same,binding signal,[12],"1.26 fold enrichment (6-mer frequency, TF over GST control)"
same,binding signal,[13],"1.23 fold enrichment (6-mer frequency, TF over GST control)"
same,binding signal,[14],"1.29 fold enrichment (6-mer frequency, TF over GST control)"
same,binding signal,[15],"1.3 fold enrichment (6-mer frequency, TF over GST control)"
same,binding signal,[16],"1.24 fold enrichment (6-mer frequency, TF over GST control)"
same,binding signal,[17],"1.28 fold enrichment (6-mer frequency, TF over GST control)"
same,binding signal,[18],"1.48 fold enrichment (6-mer frequency, TF over GST control)"
same,binding signal,[19],"1.29 fold enrichment (6-mer frequency, TF over GST control)"
